# TDP1 inh: qHTS Assay for Inhibitors of Tyrosyl-DNA Phosphodiesterase (TDP1) | Tyrosyl-DNA phosphodiesterase 1 (Homo sapiens), Q9NUW8 | recombinant TDP1, AlphaScreen DNA substrate cleavage | Potency, µM (top dose mostly 130 µM), most hits filed as inhibitors | 350,000 compounds, 0.28% hits; note: nearly all actives have a fitted effect of over 40% in size
#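 Steps: enzyme plus compound, 15 min RT; add biotin/phosphotyrosine-FITC oligonucleotide (15 nM final), react 5 min; add donor/acceptor beads (10 ug/ml final), 10 min; read AlphaScreen. Tdp1 at 1 nM final.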
# IL-1B inflam inh: qHTS for Inhibitors of Inflammasome Signaling: IL-1-beta AlphaLISA Primary Screen; AID 743279, 2014; 360,000 compounds, 4.7% hits; THP-1 LPS/ATP IL-1B secretion, AlphaLISA, 16 h; active compounds read low; activity change, % at 57.5 µM; in the data active = activity change below about -50%; inconclusive = mostly about -30% to -49%
#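 Secreted IL-1B measured by AlphaLISA bead assay after 16 h compound exposure of THP-1 cells; compounds (final up to 57.5 uM) added 1 h before LPS (250 ng/mL) and ATP (1.25 mM) stimulation; lower signal means less secretion.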
# TDP1 cell noCPT: qHTS for Inhibitors of human tyrosyl-DNA phosphodiesterase 1 (TDP1): qHTS in cells in absence of CPT; AID 686978, 2013; Potency, µM (top dose mostly 46.2 µM), actives largely listed as inhibitors; DT40 Tdp1-/- hTDP1 cells, no CPT, ATP luminescence, 48 h; 420,000 compounds, 15% hits; note: nearly all actives have a fitted effect of over 55% in size
#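 Chicken DT40 Tdp1-/- cells stably complemented with human TDP1 were seeded at 400 cells/well with DMSO in place of 20 nM camptothecin. After compound pinning, cells grew at least 48 hr at 37 °C; viability read by CellTiter-Glo luminescence.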
# Giardia killer: Small Molecules that selectively kill Giardia lamblia: qHTS; Giardia lamblia trophozoite viability; AID 540267, 2011; activity change, % at 7.66 µM, hits read low; 340,000 compounds, 0.15% hits; in the data active = activity change below about -80%; inconclusive = between about -30% and that limit;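 note: parasites exposed to compound for two days anaerobically before the ATP read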
#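 Killing of trophozoites was scored by loss of ATP luminescence after a 48 hrs anaerobic exposure to compounds at 37 deg C, using 100 cells per well.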
# DT40 TDP1 CPT: qHTS for Inhibitors of human tyrosyl-DNA phosphodiesterase 1 (TDP1): qHTS in cells in presence of CPT | AID 686979, 2013 | Potency, µM (highest dose often 46.2 µM), most hits filed as inhibitors | chicken DT40 Tdp1-/-;hTDP1 cells + 20 nM CPT, ATP luminescence, 48 h | 420,000 compounds, 12% hits; note: nearly all actives have a fitted effect of over 55% in size
#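 Cell growth measured by CellTiter-Glo luminescence after a minimum 48 h, 37 C compound exposure with 20 nM CPT in Tdp1-knockout DT40 cells stably expressing hTDP1, seeded 400/well; qHTS titration format.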
# ELG1 DNA repair: qHTS screen for small molecules that inhibit ELG1-dependent DNA repair in human embryonic kidney (HEK293T) cells expressing luciferase-tagged ELG1; HEK293T ELG1-luciferase reporter, luminescence, 16 h; DNA damage induced by 5-fluorouridine; Potency, µM (highest dose often 46.1 µM), usual class: inhibitors; 330,000 compounds, 2.3% hits; AID 504467, 2011; note: nearly all actives have a fitted effect of over 55% in size
#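 Step one: seed 2,000 cells per well. Step two: pin-transfer compound or DMSO alongside 5-fluorouridine. Step three: incubate 16 hr, 37 °C, 5% CO2. Step four: add ONE-Glo, wait 30 min, read luminescence.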
# ELG1 FLuc counter: qHTS screen for small molecules that inhibit ELG1-dependent DNA repair: Hit Confirmation in Cell-Based Luciferin Assay; AID 624247, 2012; 350 compounds, 3% hits; cell-free firefly luciferase luminescence counter-screen, ViewLux; shares compounds with ELG1 DNA repair; Potency, µM (series often up to 46.1 µM), hits mostly inhibitors
# ELG1 Luc conf: HTS assay for small molecules that inhibit ELG1-dependent DNA repair in human embryonic kidney (HEK293T) cells expressing luciferase-tagged ELG1: Hit Confirmation; shares compounds with ELG1 DNA repair; HEK293T ELG1-luciferase levels, luminescence; cells co-treated with 5-fluorouridine; Potency, µM (highest dose often 46.1 µM), most hits filed as inhibitors; 670 compounds, 68% hits; note: nearly all actives have a fitted effect of over 55% in size
# ELG1-Luc MMS: confirmation of human ELG1 repair inhibitors, MMS stimulated | 670 compounds, 53% hits | HEK293T luciferase-tagged ELG1 level, MMS stimulated | Potency, µM (doses to about 46.1 µM), most hits filed as inhibitors | shares compounds with ELG1 DNA repair | AID 624249; note: nearly all actives have a fitted effect of over 60% in size
# ELG1 5FU viab: qHTS screen for small molecules that inhibit ELG1-dependent DNA repair: Hit Confirmation with 5FU Viability; Potency, µM (top dose mostly 46.1 µM), actives largely listed as cytotoxic; AID 624250, 2012; 670 tested, under 10 active; shares compounds with ELG1 DNA repair; cell viability with 5-FU, ELG1-dependent repair;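 note: ELG1-luc HEK293T cells cotreated with 5-fluorouridine at 10 µM final; viability measured 16 h after compound addition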
# ELG1 MMS cell: qHTS screen for small molecules that inhibit ELG1-dependent DNA repair: Hit Confirmation with MMS Viability | shares compounds with ELG1 DNA repair | Cell viability with MMS, ELG1-dependent DNA repair | Potency, µM (doses to about 46.1 µM), usual class: cytotoxic | 670 compounds, 33% hits;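 note: ELG1-luc HEK293T cells co-treated with 10 µM MMS; viability read 16 h after compound addition; nearly all actives have a fitted effect of over 60% in size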
# Cell viab unstim: qHTS screen for small molecules that inhibit ELG1-dependent DNA repair: Hit Confirmation with Unstimulated Viability Assay. shares compounds with ELG1 DNA repair. cell viability counter-screen, unstimulated, luminescence. Potency, µM (doses to about 45.9 µM), most hits filed as cytotoxic. 900 compounds, 8% hits. AID 624252, 2012;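 note: compound exposure lasted 16 hours before reading; nearly all actives have a fitted effect of over 55% in size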
# FLuc biochem: qHTS screen for small molecules that inhibit ELG1-dependent DNA repair: Hit Confirmation in Biochemical Luciferin Assay; shares compounds with ELG1 DNA repair; purified firefly luciferase, luminescence counter-screen; Potency, µM (highest dose often 57.5 µM), usual class: inhibitors; 350 compounds, 10% hits; AID 624253, 2012
# Numbers stand for hits; 0 = inactive; ? = inconclusive; - = not tested or not shown; [ ] = dose if it differs, or a comment. In the library only some 19% were active in any assay of this set; here they are far more common. Unless noted, calls come from the whole dose curve; as a rule, active = well fitted curve in the direction sought with a large enough effect; inconclusive = small, poorly fitted or top-dose-only effect, or another doubt; inactive = no such curve, though single readings can be large; an effect the other way counts as inactive or inconclusive.
SMILES,TDP1 inh,IL-1B inflam inh,TDP1 cell noCPT,Giardia killer,DT40 TDP1 CPT,ELG1 DNA repair,ELG1 Luc conf,ELG1-Luc MMS,ELG1 5FU viab,ELG1 MMS cell,Cell viab unstim,others
Cc1ccccc1OCC(=O)Nc1ccc(C)c(S(=O)(=O)N2CCCCCC2)c1,0[0.505 µM],0,?,0,?,1.3µM,28µM,6.3µM,?,8.9µM,0,
O=S(=O)(c1ccccc1)N1CCN(S(=O)(=O)N2CCCCCC2)CC1,0,0,0,0,0,0,-,-,-,-,-,
CNS(=O)(=O)c1cn(CC(=O)Nc2cccc(OC)c2)cc1S(=O)(=O)NC,0,-,0,-,0,-,-,-,-,-,-,
COc1ccc(N2CCCn3c2nc2c3c(=O)n(CCc3ccccc3)c(=O)n2C)cc1,0,0,14.6µM,0,?,4.11µM,17.7µM,15.8µM,?,0,0,
Cc1ccc(NC(=O)c2oc3c(c2C)-c2[nH]ncc2CC3)c(Cl)c1,0,-,?,-,?,-,-,-,-,-,-,
Cc1ccc(S(=O)(=O)Nc2ccccn2)cc1[N+](=O)[O-],0,0,0,0,0,0,-,-,-,-,-,
COc1cc(C(=O)OC2CSCC2NC(=O)c2ccccc2)cc(OC)c1OC (stereo not given),0,0,?,0,?,4.1µM,10µM,0,?,?,?,
CN(C)c1cccc(CNC(=O)c2ccc3nc([C@@H]4O[C@H](CO)[C@H](O)[C@H](O)[C@H]4O)[nH]c3c2)c1,-,0,0,-,0,-,-,-,-,-,-,
C/C(=N\Nc1nc(C(=O)O)cs1)c1ccccc1,0,0,0,0,0,?,-,-,-,-,-,
COc1cc(/C=N/NC(=O)c2ccc(CN3c4cccc5cccc(c45)S3(=O)=O)cc2)cc(OC)c1O,0,0,16.4µM,0,?,3.26µM,3.53µM,22.3µM,?,25µM,?,
Cc1cc(C)cc(NC(=O)Cc2ccc(NC3=NC4CS(=O)(=O)CC4S3)cc2)c1 (stereo not given),-,0,0,0,0,0,-,-,-,-,-,
COc1ccc(-c2cc(C(F)F)n3ncc(C(=O)Nc4cccc(S(=O)(=O)N5CCOCC5)c4)c3n2)cc1,0,0,?,0,0,3.7µM,?,0,0,0,0,
CC(=O)NC(c1ccccc1)c1nc(-c2csc3ccccc23)cs1 (stereo not given),-,0,?,-,?,-,-,-,-,-,-,
CCOC(=O)c1c(C)[nH]c(C(=O)NNC(=O)c2ccccc2F)c1C,0,0,0,0,0,?,-,-,-,-,0,
Cc1ccccc1CNC(=O)c1ccc2sc([C@H]3C[C@H](O)[C@@H](CO)O3)nc2c1,-,0,?,-,0,-,-,-,-,-,-,
COc1cccc(-c2nc(-c3ccc4c(c3)-c3ccccc3S4(=O)=O)c(-c3ccccc3)[nH]2)c1OC,0,0,4.11µM,0,7.31µM,2.59µM,3.53µM,0,?,?,0,
COc1ccc(-n2c(C)c([N+](=O)[O-])c3ccc(O)c(CN(C)C)c32)cc1,0,-59.4,2.59µM,0,?,0.92µM,1.41µM,2.5µM,0,0,?,ELG1 FLuc counter=?;FLuc biochem=0
